65 sequences from PMC7819943, “Rice protein-binding microarrays: a tool to detect cis-acting elements near promoter regions in rice” can be followed below.

The full ranking holds about 35,000 sequences; the median of “fluorescence intensity (a.u.)” is about 10,000, and the highest 2% start at about 52,000. The list comes from a sample in which the highest values are over-represented; it also holds similar and randomly drawn sequences.

For the experiment, the target named is T1, OsWOX13 (Oryza sativa, UniProt Q5QMM3 1-267).
T1 sequence: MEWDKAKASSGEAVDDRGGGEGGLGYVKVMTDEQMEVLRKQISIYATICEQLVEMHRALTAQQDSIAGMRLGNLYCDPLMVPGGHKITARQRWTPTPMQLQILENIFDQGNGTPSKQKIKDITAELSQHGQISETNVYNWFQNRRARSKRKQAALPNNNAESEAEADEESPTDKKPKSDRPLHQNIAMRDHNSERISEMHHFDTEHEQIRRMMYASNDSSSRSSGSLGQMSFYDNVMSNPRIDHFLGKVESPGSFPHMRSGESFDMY
Kind of experiment: protein-binding microarray (RPBM); PBS, 2% BSA, 51.3 ng/ul salmon testes DNA, 50 uM zinc acetate, 200 nM TF, 25 C, 1 h; high values mean tight binding. Particulars: protein: recombinant; tags: N-terminal polyhistidine and DsRed monomer fusion (pET32a); label: CyDye5-dUTP incorporated in the synthesized complementary strand; 3' TTTTT single-stranded linker to array surface; dsDNA, one strand shown. In short, it runs like this:
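Transcription factors, each fused N-terminally to a polyhistidine tag and DsRed, were expressed in E. coli BL21-CodonPlus and purified on Ni–NTA. A custom Agilent array was made double-stranded by primer extension with Cy5-dUTP and blocked with 2% BSA. It was incubated with 200 nM protein in PBS, 2% BSA, salmon testes DNA and 50 µM zinc acetate at 25 °C for 1 h, then washed. The binding signal is per-feature fluorescence intensity (arbitrary units) read on an Axon 4000B scanner.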
For the sequence “CCCACATGCCAGACTGATTGCCAGTCATGAGCAAGGGTCCCGGAGTCACCTAGTGCAG”, the binding signal was 23900 fluorescence intensity (a.u.). With “CTAAACCGCATAATAATTTACAGAAATGCCCCTCACCTCCCGGAGTCACCTAGTGCAG”, the binding signal is 11300 fluorescence intensity (a.u.).

For the sequence “GGTGATTTGATTCAAATTCAATCCGATCCTTTGTTGGTTTCGGAGTCACCTAGTGCAG”, the binding signal was 53400 fluorescence intensity (a.u.). Turning to “TCTAATGATGATTGTAAGCCGTACAATTTACTAAAAGATACGGAGTCACCTAGTGCAG”, the binding signal is 15000 fluorescence intensity (a.u.). On to “GGTGTGTTTATAATTAATATACAGATTGTGTCACATTGTTCGGAGTCACCTAGTGCAG”, for which the binding signal is 8600 fluorescence intensity (a.u.).

As for “TTGTATAAATGAGCTATCAGATTGGCTATAGATAAATTGGCGGAGTCACCTAGTGCAG”, the binding signal is 12000 fluorescence intensity (a.u.). Consider “TTGATTGAGATGTGACTGGAAAGGTGTGTCAGTGCAGGCACGGAGTCACCTAGTGCAG”, for which the binding signal was 56800 fluorescence intensity (a.u.). As for “ATGCAAAGTTGCAGGGATTGATTGGCTGTTTCGTTTGCTACGGAGTCACCTAGTGCAG”, the binding signal is 21800 fluorescence intensity (a.u.). “TTGTGAAATGTTGATGAGGCTGATTGAGCGAGAAGCAGTGCGGAGTCACCTAGTGCAG”: the binding signal was 20000 fluorescence intensity (a.u.). On to “TAAATAAATGATTGGGCTTGTTAATGGGCTTCCTCTTCCTCGGAGTCACCTAGTGCAG”, for which the binding signal is 41900 fluorescence intensity (a.u.).

As to “GTGTGTGATGGGTTAATCGATGTGCTATGTTATTGGTTTCCGGAGTCACCTAGTGCAG”, the binding signal was 5310 fluorescence intensity (a.u.). To “CCTAATTAATCCATAATTATCAAAAGTTTACTGTAGCATCCGGAGTCACCTAGTGCAG” belongs 62800 fluorescence intensity (a.u.); to “TAACTAATTATTAATTGTTTTCCTATCATTTGATTCATTGCGGAGTCACCTAGTGCAG”, 53200 fluorescence intensity (a.u.). The same measure for “GTTGATGATGTGGCTTCTTGCTTGTCTTGCTTTATAGGAGCGGAGTCACCTAGTGCAG”: 5720 fluorescence intensity (a.u.); for “GTCGATAAATTATTCGCGGCACAATTATTTGTGCCCCATTCGGAGTCACCTAGTGCAG”: 5580 fluorescence intensity (a.u.); for “CACTGATTTTGATAGTTGAGGGACCCGTTGTATTTGATTTCGGAGTCACCTAGTGCAG”: 21500 fluorescence intensity (a.u.). To “ATATCAATCCGATGATATTAATTTTAGCAAATAAAATTTACGGAGTCACCTAGTGCAG” belongs 5130 fluorescence intensity (a.u.).

Take “CGGTTAGATTACATTGGTACCTCATGATATCTCGTACCTCCGGAGTCACCTAGTGCAG”: the binding signal is 4680 fluorescence intensity (a.u.). Regarding “GTCAATTTAGATTGCCGCGCTTACAATTAGTTCTCAGGAACGGAGTCACCTAGTGCAG”, the binding signal was 15100 fluorescence intensity (a.u.). The same measure for “AATACAATTAATTACAGTTAATTAAATGATAGAAAGAGTTCGGAGTCACCTAGTGCAG”: 55400 fluorescence intensity (a.u.); for “TATTAATTGAGTGAGATTTGGGGTATTCAGTCGACTGGCACGGAGTCACCTAGTGCAG”: 54900 fluorescence intensity (a.u.). To “CTAAATTATACGGAGATGATAATGTAGTTACAGTGCAGTTCGGAGTCACCTAGTGCAG” belongs 21900 fluorescence intensity (a.u.); to “AGCTATTAGTAGATTGGCTATAAATGAATTGGAGTTAGTACGGAGTCACCTAGTGCAG”, 14900 fluorescence intensity (a.u.); to “CTTAATAACTTTCTCGGATTTAATGTGTGACTCACCATTCCGGAGTCACCTAGTGCAG”, 3340 fluorescence intensity (a.u.).

As for “TCTCCGTCCCCATCACCCTCGCAATTACTCCACCCGCCGGCGGAGTCACCTAGTGCAG”, the binding signal was 5550 fluorescence intensity (a.u.). To “CCCCATCTGTATTTTAAATTTATATCCGCCACTGATTGTACGGAGTCACCTAGTGCAG” belongs 4240 fluorescence intensity (a.u.); to “TACAATCACATTCAATTTGAAAAGAGAAGATGGCTCTTGGCGGAGTCACCTAGTGCAG”, 9800 fluorescence intensity (a.u.); to “CTATAATTTCTGGTTACGGTGGTGACAAGTCATGTGGGCTCGGAGTCACCTAGTGCAG”, 13900 fluorescence intensity (a.u.).

Take “CCAATCCACAACATAACCATCAATCATTCATTGACGCAAGCGGAGTCACCTAGTGCAG”: the binding signal is 4680 fluorescence intensity (a.u.). Take “TGATAAATTTGATGTTTATATGTTAAATTATAGTAGTTTGCGGAGTCACCTAGTGCAG”: the binding signal was 17600 fluorescence intensity (a.u.). Take “CTAATTATAAACCTTAATCAGCTAAAATCCTAACCCATCACGGAGTCACCTAGTGCAG”: the binding signal was 3290 fluorescence intensity (a.u.). To “GGGTGTGTAAGGGTAGGTGGAGGGGTGGGTGATGCGAGATCGGAGTCACCTAGTGCAG” belongs 4470 fluorescence intensity (a.u.). The same measure for “AATTAATTTAGCCCCTAATTAATTAGCAGCCAATCAACGGCGGAGTCACCTAGTGCAG”: 54000 fluorescence intensity (a.u.). To “CCTTCATTCATTTCCTAATCCCAATCCCACCCTCCATTTCCGGAGTCACCTAGTGCAG” belongs 3570 fluorescence intensity (a.u.); to “GATTGGTCATAATTATATATATATATTACTTCCTAATCACCGGAGTCACCTAGTGCAG”, 6390 fluorescence intensity (a.u.).

On to “CGAAATTATAATGATTAAACAAAATTGATCGATATAACTACGGAGTCACCTAGTGCAG”, for which the binding signal is 41000 fluorescence intensity (a.u.). Turning to “TTAACTGATTGATGCTCAAGTGGATTGATCGATTTTGTTGCGGAGTCACCTAGTGCAG”, the binding signal is 65500 fluorescence intensity (a.u.). Consider “AATAAAATAATAATTATATAATTTTAGTAAGATAATTGAACGGAGTCACCTAGTGCAG”, for which the binding signal was 19200 fluorescence intensity (a.u.). Take “TAATTAATTAATTGATTGATTGATTTGAAACTGATTAATTCGGAGTCACCTAGTGCAG”: the binding signal was 56200 fluorescence intensity (a.u.). To “AAGGAAAATTAATAGCATACAGGCATGCATTTACGTACTTCGGAGTCACCTAGTGCAG” belongs 5500 fluorescence intensity (a.u.). Take “GATAATTTGGTCATTGCTAAAATATTTGGGAAAAGTTAGCCGGAGTCACCTAGTGCAG”: the binding signal is 23700 fluorescence intensity (a.u.). Turning to “AGAGTTCTGATTGAATTTGAACAGAAGCGGTGCTTTTGGACGGAGTCACCTAGTGCAG”, the binding signal was 38800 fluorescence intensity (a.u.).

For the sequence “TCGAAAGTAATTAGTACTAGATTGATTGTCAGTTCAGTCTCGGAGTCACCTAGTGCAG”, the binding signal is 53100 fluorescence intensity (a.u.). As for “CAATTATCAATCAGTCTGAAATCTTGCATTTGCATTTGCACGGAGTCACCTAGTGCAG”, the binding signal was 22400 fluorescence intensity (a.u.). To “ATATTTGATTAGATCGGTAATGGATGGCTATAACGTATGCCGGAGTCACCTAGTGCAG” belongs 58500 fluorescence intensity (a.u.); to “AAGCTATTAGATTGGCTATAGATGAATTGAAGTTAGTAGTCGGAGTCACCTAGTGCAG”, 26100 fluorescence intensity (a.u.).

As to “GCAAATTAACTTAATTAATAAGTTGAGCAGCCTGTAGGCCCGGAGTCACCTAGTGCAG”, the binding signal was 58200 fluorescence intensity (a.u.). Consider “TCGTTGTAATAATTTGATTTCTTTTGCAGACGGTCTTTATCGGAGTCACCTAGTGCAG”, for which the binding signal is 5300 fluorescence intensity (a.u.). In the case of “CAACTAAACTTTTAATTTTAGCATAAACTAAACAGACCCACGGAGTCACCTAGTGCAG”, the binding signal was 5430 fluorescence intensity (a.u.). To “TCGAAAATTGGTTTTGTTAATATACTAGGACTGATTTCAGCGGAGTCACCTAGTGCAG” belongs 6190 fluorescence intensity (a.u.); to “TTCAGTTTCTAGCTGGAAGAGACCTCCTATCATATATTTCCGGAGTCACCTAGTGCAG”, 53600 fluorescence intensity (a.u.); to “ATACATTAATTTGATGCCCCAATAGAAGCACGCCAATCATCGGAGTCACCTAGTGCAG”, 12000 fluorescence intensity (a.u.). On to “TGTCAGATTGGATGGATTGTGCTACTGTACATGCATAGTGCGGAGTCACCTAGTGCAG”, for which the binding signal is 37000 fluorescence intensity (a.u.).

As for “TATTCAATAACTAAATTAATGCCTGATTTACGTTGTTCGTCGGAGTCACCTAGTGCAG”, the binding signal was 17400 fluorescence intensity (a.u.). The same measure for “GCTCGATTGCCTTTTCATCATTCACATTGTTCTTCTTCTTCGGAGTCACCTAGTGCAG”: 11600 fluorescence intensity (a.u.); for “GTTTGTGATTAATCTGATTTCGTACTATTAACGTGCAACTCGGAGTCACCTAGTGCAG”: 31300 fluorescence intensity (a.u.); for “CCCTAGACAGATCAGCTTTGGTGTCTTGGTGGTTGTTGTCCGGAGTCACCTAGTGCAG”: 5440 fluorescence intensity (a.u.). The same measure for “TTTAGATAATTAATATTTAAATAATTATACTCTCGTTTTGCGGAGTCACCTAGTGCAG”: 29600 fluorescence intensity (a.u.). Consider “ATCCGTCATCTGATTTAATCTCATACGTCCGCTATCCTCCCGGAGTCACCTAGTGCAG”, for which the binding signal is 4210 fluorescence intensity (a.u.).

Regarding “TGAAATGGTTAAATGATTTGGGTTGAAATATTATGAAAATCGGAGTCACCTAGTGCAG”, the binding signal was 3220 fluorescence intensity (a.u.). The same measure for “TTGATTGTGTGCAACTGACTTTGTCCCCGTTCTATAATATCGGAGTCACCTAGTGCAG”: 8250 fluorescence intensity (a.u.); for “CCTTAATTAATTAATTAATTACGTGCTATTTATTTCTTGGCGGAGTCACCTAGTGCAG”: 55300 fluorescence intensity (a.u.); for “AGACTATTTACAAAACTAATTACATAAATGAAAGCTAACTCGGAGTCACCTAGTGCAG”: 5260 fluorescence intensity (a.u.).

On to “GTTTAATTAAAATCCACCAACAATGACAATTTAATAGGTGCGGAGTCACCTAGTGCAG”, for which the binding signal is 32300 fluorescence intensity (a.u.). The same measure for “GGCAAATTAACCAAGTTAGCTGCAGCTGCAGCTGGGATGGCGGAGTCACCTAGTGCAG”: 9780 fluorescence intensity (a.u.).
